# According to the supplement of paper PMC10849652:
# The full data set covers some 7,900 targets. This sample favours those with a hit. About 0.6% of all pairs of compound and target were hits. Unmarked numbers belong to inactive results.
# Compound: COC1=CC=C(C=C1)CN2C=CC3=C2C=C(C=C3)C(=O)NO
# Experiment: log2 fold change, soluble protein after heating vs DMSO (PISA); higher = thermal stabilisation; K562 cells, 10 uM, 30 min; active = over 0.2 and 3.5 SD of the protein, either way, in both replicates (recomputed)
# How it was run: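 K562 cells at 2×10^6 cells/mL were exposed to 10 μM compound for 30 min, then aliquots were heated for 3 min across 48°C-58°C, pooled, and extracted in PBS containing 0.5% NP-40 at 4°C. The supernatant after 21,000xg for 90 min was taken as soluble protein and measured by TMTpro 16plex LC-MS/MS with channel sums equalised. Thermal stability is reported relative to control samples, with values from duplicates. Fold changes are given on a log2 scale.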
# Sequence of UniProt P27448 (P27448 whole entry, looked up): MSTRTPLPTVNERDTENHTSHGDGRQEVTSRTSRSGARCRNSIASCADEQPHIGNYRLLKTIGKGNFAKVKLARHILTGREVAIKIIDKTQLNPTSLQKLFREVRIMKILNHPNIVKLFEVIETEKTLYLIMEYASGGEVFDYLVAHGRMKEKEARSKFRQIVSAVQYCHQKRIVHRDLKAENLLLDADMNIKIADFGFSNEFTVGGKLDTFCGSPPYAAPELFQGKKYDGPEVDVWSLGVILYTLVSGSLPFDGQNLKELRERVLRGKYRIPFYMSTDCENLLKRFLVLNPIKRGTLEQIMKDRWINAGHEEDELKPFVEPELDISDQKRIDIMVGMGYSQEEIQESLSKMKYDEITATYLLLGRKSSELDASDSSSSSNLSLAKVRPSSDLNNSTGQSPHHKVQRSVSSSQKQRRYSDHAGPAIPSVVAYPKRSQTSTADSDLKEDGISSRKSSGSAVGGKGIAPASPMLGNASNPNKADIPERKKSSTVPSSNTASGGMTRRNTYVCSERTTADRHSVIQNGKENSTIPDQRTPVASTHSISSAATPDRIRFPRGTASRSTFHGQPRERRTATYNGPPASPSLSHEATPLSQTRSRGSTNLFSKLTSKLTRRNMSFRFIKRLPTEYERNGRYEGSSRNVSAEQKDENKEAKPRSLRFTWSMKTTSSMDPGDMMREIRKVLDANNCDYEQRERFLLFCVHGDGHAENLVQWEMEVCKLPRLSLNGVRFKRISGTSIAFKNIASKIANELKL
# Sequence of UniProt Q9Y2U8 (Q9Y2U8 whole entry, looked up): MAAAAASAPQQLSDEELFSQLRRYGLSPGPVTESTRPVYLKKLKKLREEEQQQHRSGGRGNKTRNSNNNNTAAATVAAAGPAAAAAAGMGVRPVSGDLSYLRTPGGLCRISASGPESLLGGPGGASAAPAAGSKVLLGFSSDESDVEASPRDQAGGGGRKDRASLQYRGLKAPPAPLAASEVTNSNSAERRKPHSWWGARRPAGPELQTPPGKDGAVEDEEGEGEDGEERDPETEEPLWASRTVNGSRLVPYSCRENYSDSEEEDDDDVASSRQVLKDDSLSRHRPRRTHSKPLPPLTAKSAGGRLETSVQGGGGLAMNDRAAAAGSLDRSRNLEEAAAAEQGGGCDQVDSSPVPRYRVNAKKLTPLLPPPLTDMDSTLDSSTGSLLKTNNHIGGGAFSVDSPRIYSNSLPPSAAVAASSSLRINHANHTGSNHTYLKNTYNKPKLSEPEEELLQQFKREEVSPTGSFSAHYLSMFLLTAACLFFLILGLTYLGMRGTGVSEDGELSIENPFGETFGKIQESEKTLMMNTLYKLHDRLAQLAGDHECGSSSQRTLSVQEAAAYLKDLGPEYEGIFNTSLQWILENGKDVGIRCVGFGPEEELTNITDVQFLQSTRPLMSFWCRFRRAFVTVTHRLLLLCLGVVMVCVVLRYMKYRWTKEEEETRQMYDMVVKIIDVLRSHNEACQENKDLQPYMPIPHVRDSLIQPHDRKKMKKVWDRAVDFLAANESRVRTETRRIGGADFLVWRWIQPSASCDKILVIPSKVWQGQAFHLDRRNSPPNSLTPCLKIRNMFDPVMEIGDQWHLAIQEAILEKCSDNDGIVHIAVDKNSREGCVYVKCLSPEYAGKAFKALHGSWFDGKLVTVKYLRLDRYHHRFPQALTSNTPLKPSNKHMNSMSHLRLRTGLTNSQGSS
# Sequence of UniProt Q9H6K1 (Q9H6K1 whole entry, looked up): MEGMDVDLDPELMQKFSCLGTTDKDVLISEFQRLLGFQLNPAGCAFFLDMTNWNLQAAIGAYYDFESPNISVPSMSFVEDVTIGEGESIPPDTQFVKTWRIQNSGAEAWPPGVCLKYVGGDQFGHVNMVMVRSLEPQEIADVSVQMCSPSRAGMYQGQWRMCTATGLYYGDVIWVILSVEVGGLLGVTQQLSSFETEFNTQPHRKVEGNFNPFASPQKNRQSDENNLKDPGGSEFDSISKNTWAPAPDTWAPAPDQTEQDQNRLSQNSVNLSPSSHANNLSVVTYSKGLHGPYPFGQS
# Sequence of UniProt Q02750 (Q02750 whole entry, looked up): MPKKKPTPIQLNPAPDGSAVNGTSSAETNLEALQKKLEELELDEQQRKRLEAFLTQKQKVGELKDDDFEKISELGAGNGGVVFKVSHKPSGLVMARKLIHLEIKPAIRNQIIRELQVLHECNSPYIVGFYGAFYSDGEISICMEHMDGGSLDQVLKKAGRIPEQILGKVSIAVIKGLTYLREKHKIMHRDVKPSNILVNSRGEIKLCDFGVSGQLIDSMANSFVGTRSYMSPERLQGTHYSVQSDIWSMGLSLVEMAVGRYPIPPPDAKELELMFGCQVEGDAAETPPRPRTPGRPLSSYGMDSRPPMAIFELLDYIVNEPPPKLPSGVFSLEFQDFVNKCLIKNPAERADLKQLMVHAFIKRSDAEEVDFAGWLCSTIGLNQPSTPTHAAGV
# Sequence of UniProt O95232 (O95232 whole entry, looked up): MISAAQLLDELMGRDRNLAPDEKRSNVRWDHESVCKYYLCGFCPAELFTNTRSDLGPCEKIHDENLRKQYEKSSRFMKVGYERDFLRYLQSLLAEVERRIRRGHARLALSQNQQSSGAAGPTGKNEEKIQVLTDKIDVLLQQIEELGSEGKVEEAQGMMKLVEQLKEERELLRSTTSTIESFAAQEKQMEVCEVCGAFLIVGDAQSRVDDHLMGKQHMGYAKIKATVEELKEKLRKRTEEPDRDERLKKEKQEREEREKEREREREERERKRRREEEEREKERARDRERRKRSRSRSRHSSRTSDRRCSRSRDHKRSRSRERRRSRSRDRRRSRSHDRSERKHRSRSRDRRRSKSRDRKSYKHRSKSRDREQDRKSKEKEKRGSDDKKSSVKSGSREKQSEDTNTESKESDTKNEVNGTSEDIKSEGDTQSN
# Sequence of UniProt Q9H1B7 (Q9H1B7 whole entry, looked up): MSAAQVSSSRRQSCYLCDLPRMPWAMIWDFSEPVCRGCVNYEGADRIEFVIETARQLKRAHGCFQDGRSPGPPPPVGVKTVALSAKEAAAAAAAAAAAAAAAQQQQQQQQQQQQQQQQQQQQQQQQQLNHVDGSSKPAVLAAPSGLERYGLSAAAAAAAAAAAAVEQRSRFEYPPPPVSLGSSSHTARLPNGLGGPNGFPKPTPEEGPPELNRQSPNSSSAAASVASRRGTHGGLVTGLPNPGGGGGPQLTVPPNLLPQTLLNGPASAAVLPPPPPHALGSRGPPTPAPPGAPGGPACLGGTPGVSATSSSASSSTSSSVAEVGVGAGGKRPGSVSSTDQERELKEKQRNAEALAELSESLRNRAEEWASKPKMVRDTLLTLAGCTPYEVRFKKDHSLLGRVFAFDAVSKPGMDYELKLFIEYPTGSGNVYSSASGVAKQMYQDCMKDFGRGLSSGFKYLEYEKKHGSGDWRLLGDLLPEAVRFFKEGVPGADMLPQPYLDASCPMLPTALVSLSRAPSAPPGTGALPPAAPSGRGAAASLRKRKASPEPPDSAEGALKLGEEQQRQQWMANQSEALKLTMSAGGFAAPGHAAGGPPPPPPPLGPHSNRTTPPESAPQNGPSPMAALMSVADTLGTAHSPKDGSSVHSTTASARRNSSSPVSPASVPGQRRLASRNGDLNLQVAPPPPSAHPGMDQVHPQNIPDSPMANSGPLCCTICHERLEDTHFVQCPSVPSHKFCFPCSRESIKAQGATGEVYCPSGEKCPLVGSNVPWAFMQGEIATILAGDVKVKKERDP
# Sequence of UniProt O14733 (O14733 whole entry, looked up): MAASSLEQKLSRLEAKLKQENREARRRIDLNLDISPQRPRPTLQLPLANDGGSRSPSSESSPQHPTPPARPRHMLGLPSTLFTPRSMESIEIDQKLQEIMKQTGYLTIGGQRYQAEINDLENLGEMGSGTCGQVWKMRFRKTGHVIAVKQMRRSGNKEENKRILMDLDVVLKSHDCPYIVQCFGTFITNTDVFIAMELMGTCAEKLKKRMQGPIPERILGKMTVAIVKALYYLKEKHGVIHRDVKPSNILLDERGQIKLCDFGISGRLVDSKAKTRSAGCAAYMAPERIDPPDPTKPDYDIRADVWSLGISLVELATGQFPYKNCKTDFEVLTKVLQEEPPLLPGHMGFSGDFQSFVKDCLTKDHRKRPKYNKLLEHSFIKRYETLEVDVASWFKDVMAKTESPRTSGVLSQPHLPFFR
# Sequence of UniProt Q9Y287 (Q9Y287 whole entry, looked up): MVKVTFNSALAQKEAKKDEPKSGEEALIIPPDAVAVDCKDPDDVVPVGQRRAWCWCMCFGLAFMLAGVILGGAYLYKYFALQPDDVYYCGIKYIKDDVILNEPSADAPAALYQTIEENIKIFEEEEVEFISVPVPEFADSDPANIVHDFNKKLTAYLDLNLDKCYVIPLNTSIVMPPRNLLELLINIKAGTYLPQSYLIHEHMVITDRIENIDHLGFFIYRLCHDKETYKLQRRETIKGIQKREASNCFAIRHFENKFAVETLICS
# Sequence of UniProt Q9H0B6 (Q9H0B6 whole entry, looked up): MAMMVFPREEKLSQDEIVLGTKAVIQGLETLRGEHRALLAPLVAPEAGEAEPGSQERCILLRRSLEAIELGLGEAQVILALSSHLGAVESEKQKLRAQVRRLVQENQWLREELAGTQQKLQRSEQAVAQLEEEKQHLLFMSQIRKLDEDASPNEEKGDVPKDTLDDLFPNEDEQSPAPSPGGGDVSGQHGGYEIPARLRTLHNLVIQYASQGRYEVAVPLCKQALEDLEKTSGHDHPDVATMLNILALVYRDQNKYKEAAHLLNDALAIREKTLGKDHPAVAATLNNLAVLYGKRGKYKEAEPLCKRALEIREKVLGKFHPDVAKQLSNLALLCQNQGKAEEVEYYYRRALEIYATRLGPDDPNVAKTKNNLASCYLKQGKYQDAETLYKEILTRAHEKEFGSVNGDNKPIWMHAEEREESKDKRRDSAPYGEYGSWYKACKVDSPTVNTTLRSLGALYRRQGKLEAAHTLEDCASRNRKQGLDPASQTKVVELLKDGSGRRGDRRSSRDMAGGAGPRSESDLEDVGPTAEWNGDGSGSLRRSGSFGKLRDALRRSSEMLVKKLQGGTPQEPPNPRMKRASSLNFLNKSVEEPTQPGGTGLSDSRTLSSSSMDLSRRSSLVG
row,Target,log2 fold change
1,ITM2B (UniProt Q9Y287),-0.109
2,IPO13 (UniProt O94829),-0.017
3,ILRUN (UniProt Q9H6K1),-0.051
4,IRF2BPL (UniProt Q9H1B7),0.283
5,LDLR (UniProt P01130),-0.012
6,LUC7L3 (UniProt O95232),0.106
7,MAP2K7 isoform 4 (UniProt O14733),-0.018
8,MDC1 (UniProt Q14676),-0.055
9,MAP2K1 (UniProt Q02750),0.022
10,MARK3 (UniProt P27448),0.008
11,KIF21A isoform 4 (UniProt Q7Z4S6),0.014
12,LEMD3 (UniProt Q9Y2U8),0.036
13,KDM5D isoform 3 (UniProt Q9BY66),-0.592 (active)
14,IK (UniProt Q13123),0.056
15,KLC2 (UniProt Q9H0B6),0.06
16,INPP5B (UniProt P32019),0
